The record followed here is ChEMBL document CHEMBL1961873, “Compounds: GSK PKIS; Assays: Nanosyn kinase panel” (2012).

Test [1] concerns the target Sphingosine kinase 1 (Homo sapiens) (UniProt Q9NYA1). Particulars: at 1 µM.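 Also: mean SPHK1 inhibition value reported from the GSK PKIS kinase panel screen.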
For test [2], the target named is T1, Sphingosine kinase 2 (Homo sapiens) (UniProt Q9NRA0).
T1 sequence (whole entry): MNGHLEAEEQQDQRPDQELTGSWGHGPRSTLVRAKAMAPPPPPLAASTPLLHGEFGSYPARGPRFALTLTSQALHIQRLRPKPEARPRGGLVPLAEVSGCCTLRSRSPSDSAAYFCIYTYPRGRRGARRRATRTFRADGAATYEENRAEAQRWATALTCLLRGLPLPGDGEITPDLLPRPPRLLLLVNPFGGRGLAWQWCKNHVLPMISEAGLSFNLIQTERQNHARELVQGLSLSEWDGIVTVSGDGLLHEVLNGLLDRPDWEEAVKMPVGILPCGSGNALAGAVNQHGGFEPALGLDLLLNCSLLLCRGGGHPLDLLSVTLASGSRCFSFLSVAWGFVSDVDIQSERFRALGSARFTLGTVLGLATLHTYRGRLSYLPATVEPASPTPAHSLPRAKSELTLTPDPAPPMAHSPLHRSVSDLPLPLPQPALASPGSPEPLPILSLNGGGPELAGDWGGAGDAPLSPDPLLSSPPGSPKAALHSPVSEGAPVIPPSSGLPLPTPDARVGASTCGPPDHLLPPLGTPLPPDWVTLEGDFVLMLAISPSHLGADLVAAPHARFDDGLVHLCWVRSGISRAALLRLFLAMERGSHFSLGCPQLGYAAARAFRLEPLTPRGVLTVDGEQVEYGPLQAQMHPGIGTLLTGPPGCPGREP
Particulars: at 0.1 µM.

Test [3] deals with T1, Sphingosine kinase 2 (Homo sapiens). Particulars: at 1 µM.
In test [4] the target is Casein kinase II subunit alpha (Homo sapiens) (UniProt P68400). Particulars: at 0.1 µM.
For test [5] the target is unchanged. Particulars: at 1 µM.
For test [6], the target named is T2, Inhibitor of nuclear factor kappa-B kinase subunit alpha (Homo sapiens) (UniProt O15111).
T2 sequence (whole entry): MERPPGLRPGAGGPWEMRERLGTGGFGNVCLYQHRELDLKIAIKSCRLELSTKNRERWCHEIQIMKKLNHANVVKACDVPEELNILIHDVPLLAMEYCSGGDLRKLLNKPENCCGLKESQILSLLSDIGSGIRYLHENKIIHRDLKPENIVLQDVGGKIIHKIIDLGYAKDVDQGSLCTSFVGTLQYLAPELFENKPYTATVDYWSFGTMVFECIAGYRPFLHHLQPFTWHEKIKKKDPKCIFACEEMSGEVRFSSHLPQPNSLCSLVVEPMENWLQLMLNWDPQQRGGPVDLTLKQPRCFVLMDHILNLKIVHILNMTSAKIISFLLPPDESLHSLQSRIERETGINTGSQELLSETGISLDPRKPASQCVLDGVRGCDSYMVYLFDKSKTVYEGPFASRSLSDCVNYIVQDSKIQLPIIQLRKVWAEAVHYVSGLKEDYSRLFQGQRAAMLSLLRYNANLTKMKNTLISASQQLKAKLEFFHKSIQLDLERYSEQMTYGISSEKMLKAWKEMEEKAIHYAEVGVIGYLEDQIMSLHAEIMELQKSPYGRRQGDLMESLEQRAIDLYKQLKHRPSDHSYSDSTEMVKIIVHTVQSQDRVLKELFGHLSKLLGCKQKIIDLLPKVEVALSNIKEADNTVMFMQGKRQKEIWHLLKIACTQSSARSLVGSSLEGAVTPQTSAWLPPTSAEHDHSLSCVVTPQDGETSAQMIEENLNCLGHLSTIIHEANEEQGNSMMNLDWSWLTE
Particulars: at 0.1 µM.

Test [7] has as its target T2, Inhibitor of nuclear factor kappa-B kinase subunit alpha (Homo sapiens). Particulars: at 1 µM.
In test [8] the target is T3, Inhibitor of nuclear factor kappa-B kinase subunit beta (Homo sapiens) (UniProt O14920).
T3 sequence (whole entry): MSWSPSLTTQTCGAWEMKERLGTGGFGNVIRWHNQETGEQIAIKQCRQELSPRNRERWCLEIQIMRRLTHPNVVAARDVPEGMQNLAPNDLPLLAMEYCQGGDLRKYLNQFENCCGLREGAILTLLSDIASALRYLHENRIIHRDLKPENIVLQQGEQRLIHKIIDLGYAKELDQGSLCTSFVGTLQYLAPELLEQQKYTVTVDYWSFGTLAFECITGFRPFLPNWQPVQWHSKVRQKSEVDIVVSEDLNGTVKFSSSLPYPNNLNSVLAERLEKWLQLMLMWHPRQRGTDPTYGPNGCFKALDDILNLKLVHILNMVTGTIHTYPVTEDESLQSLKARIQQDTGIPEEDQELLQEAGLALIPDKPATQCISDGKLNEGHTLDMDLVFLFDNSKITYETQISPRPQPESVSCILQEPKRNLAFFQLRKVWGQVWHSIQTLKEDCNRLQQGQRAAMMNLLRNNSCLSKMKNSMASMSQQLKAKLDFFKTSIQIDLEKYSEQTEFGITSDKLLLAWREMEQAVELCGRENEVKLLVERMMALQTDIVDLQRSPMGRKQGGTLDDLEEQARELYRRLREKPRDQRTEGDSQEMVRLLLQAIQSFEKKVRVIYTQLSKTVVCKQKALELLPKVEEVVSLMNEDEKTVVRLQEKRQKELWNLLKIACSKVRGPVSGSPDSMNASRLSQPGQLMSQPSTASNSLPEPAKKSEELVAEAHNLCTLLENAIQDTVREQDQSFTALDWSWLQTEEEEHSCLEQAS
The settings on record: at 0.1 µM.

Test [9] has as its target T3, Inhibitor of nuclear factor kappa-B kinase subunit beta (Homo sapiens). The settings on record: at 1 µM.
Test [10] deals with T4, Inhibitor of nuclear factor kappa-B kinase subunit epsilon (Homo sapiens) (UniProt Q14164).
T4 sequence (whole entry): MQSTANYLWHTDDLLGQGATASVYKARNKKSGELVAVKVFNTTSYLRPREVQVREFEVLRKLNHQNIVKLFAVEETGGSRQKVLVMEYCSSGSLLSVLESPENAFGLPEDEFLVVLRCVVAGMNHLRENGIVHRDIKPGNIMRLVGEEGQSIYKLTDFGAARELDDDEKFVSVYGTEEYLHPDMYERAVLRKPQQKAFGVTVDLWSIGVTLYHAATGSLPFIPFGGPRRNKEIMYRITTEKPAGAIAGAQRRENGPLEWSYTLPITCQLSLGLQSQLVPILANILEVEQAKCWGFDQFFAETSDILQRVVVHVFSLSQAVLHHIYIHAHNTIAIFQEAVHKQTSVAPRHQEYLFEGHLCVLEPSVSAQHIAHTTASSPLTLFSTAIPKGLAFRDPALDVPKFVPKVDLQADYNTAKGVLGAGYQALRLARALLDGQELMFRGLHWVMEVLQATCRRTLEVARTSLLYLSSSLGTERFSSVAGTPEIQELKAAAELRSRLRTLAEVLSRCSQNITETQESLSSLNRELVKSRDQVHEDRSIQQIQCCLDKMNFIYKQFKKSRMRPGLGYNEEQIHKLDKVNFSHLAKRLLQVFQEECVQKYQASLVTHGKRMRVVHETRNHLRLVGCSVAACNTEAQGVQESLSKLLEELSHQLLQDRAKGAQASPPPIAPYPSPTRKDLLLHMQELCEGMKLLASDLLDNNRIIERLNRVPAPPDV
Particulars: at 0.1 µM.

Sequence of Casein kinase II subunit alpha (Homo sapiens) (P68400 whole entry, looked up): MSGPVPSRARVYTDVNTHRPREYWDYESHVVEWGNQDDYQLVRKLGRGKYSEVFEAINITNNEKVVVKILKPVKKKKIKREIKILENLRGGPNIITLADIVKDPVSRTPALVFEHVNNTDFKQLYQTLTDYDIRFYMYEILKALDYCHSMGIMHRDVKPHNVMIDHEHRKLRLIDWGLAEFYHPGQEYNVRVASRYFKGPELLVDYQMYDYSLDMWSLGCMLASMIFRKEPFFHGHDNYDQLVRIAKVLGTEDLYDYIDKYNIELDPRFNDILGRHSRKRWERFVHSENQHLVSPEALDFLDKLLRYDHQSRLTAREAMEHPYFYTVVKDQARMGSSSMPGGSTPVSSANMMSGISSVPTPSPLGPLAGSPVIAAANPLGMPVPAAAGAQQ
Sequence of Sphingosine kinase 1 (Homo sapiens) (Q9NYA1 whole entry): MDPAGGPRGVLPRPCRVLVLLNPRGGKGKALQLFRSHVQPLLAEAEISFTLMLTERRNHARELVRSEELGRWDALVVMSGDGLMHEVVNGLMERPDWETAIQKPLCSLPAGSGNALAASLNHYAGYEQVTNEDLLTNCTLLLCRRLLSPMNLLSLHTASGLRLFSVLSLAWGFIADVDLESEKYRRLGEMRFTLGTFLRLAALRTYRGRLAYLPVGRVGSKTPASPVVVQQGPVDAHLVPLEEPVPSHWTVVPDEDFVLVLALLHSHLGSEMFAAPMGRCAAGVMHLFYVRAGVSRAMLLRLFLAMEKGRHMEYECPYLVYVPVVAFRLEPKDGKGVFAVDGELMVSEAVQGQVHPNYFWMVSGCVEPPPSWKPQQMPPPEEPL

Broadly, the inhibition is the drop in the measured response relative to a control, in per cent. Take `NS(=O)(=O)c1ccc(N/N=C2\C(=O)Nc3ccc(-c4cnco4)cc32)cc1`: the inhibition was 1.01% in test [1]; 1.12% in [2]; -1.25% in test [3]; 5.69% in [4]; 15.2% in test [5]; 1.42% in test [6]. The inhibition in [7] worked out at 35.1%; in [8], 2.62%; in [9], 10.4%; in test [10] it was 5.68%.
In the case of `N#Cc1ccc(Oc2nccc(-c3c(-c4ccc(F)cc4)ncn3C3CCNCC3)n2)cc1`, the inhibition in test [1] was 0.37%; in test [2], -1.27%; in test [3], -0.57%; in [5] it was 4.89%; in [6] it was 11.3%; in test [7], 4.73%. Besides, the values for the inhibition in test [8], in test [9] and in test [10] were 8.59%, 5.99% and 9.95%, respectively.
On to `CN(C)CCOc1ccc(-c2cc(-c3ccc4c(c3)CCC4=NO)c(-c3ccncc3)o2)cc1`, for which the inhibition is -2.32% in test [1]; -0.68% in test [2]; 0.96% in test [3]; -3% in [4]; 0.33% in test [5]; -4.03% in test [6]. Moreover, the inhibition in test [8] was -1.54%; in [9], -1.92%; in test [10], -1.86%.
With `CCC(=O)Nc1ccc(C)c(-c2ccc(C(=O)NCC3CC3)cc2)c1`, the inhibition was 0.8% in test [1]; -0.3% in test [2]; 0.9% in test [3]; 2.11% in test [5]; 10.5% in [6]; 7.65% in test [7]. The inhibition in [8] turned out to be 5.07%; in [9], 5.57%; in test [10], 9.75%.
`CN(c1ccc(NC(=O)Nc2c(Cl)cccc2Cl)cc1)c1ccnc(Nc2cccc(CS(C)(=O)=O)c2)n1`: the inhibition was -2.39% in test [1]; 0.77% in test [2]; -0.82% in test [3]; 2.18% in [4]; 6.66% in [5]; -7.42% in test [6]. The inhibition in [8] worked out at 3.11%; in test [9], 2.65%; in test [10], 6.91%.
On to `Fc1ccc(-c2ncn(CCCN3CCOCC3)c2-c2ccncc2)cc1`, for which the inhibition was -2.07% in test [1]; -0.81% in test [2]; -0.25% in test [3]; -2.49% in [4]; -6% in test [5]; -8.87% in test [7]. Further, the inhibition in test [8] is 7.22%; in test [9] it was 3.34%; in test [10], 4.58%.
Regarding `Fc1ccc(-c2ncn(C3CCNCC3)c2-c2ccnc(Oc3ccc4c(c3)OCO4)n2)cc1`, the inhibition in [1] was -2.26%; in test [2], -0.59%; in test [3], 0%; in test [4], 11.3%; in [5], 3.74%; in [6] it was 5%. Besides, the inhibition in test [7] was determined as 9.09%; in [8] it was 6.93%; in [9] it was 8.89%; in [10], 7.17%.
`Cc1ccc(C(=O)NC(C)C)cc1-c1ccc(C(=O)NCC2CC2)cc1`: the inhibition in [1] is -2.98%; in [2], -1.05%; in [3] it was 1.77%; in [4] it was 7.28%; in test [5], 0.22%; in test [6], 2.97%. Besides, the inhibition in [7] was -1.81%; in test [8] it was -0.39%; in test [9], -1.83%; in test [10], -5.06%.
Consider `COc1ccc2cc(-c3c(-c4ccncc4)nc(-c4ccc([S+](C)[O-])cc4C)n3C)ccc2c1` (stereo not given), for which the inhibition in [1] was 5.11%; in test [2], 0.43%; in test [3], 0.76%; in test [4] it was 2.77%; in [5] it was 3.85%; in [6], -4.94%. Moreover, the inhibition in test [7] is -5.55%; in [8], -0.05%; in test [9], -2.53%; in test [10], -2.45%.
